Data on 20 molecules can be found in PubChem BioAssay (NCI).

About 79,000 compounds went through this panel and 15% of them were active in at least one assay; those are over-represented in the sample as a whole. A number with no mark means an inactive call. Calls of active or inactive are those of the source. No stated cut-off is given here; in the data, active means growth inhibition above about 70%; inactive means the rest.

Assay [1] is described as follows: NCI Yeast Anticancer Drug Screen. Data for the rad50 strain (AID 155).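 Further: 0% = growth of vehicle-only cultures of the same strain.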 The settings on record: S. cerevisiae rad50 strain growth inhibition; at 50.0 µM; stronger effect = higher value. In outline:
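Vehicle-treated cultures provide the reference for the growth inhibition reported for compound-exposed, repair-deficient yeast.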

A short description of assay [2]: NCI Yeast Anticancer Drug Screen. Data for the mec2-1 strain (AID 157). Particulars: S. cerevisiae mec2-1 strain, at 50.0 µM, stronger effect = higher value. In a few lines:
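Readout is yeast growth inhibition, normalised to vehicle-treated controls, in the mec2-1 strain exposed to compound.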

The nature of assay [3]: NCI Yeast Anticancer Drug Screen. Data for the sgs1 mgt1 strain (AID 161).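 Further: 0% = growth of cultures given vehicle only.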 Particulars: S. cerevisiae sgs1 mgt1 strain, at 50.0 µM, stronger effect = higher value. In a few lines: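 Growth of a repair-deficient yeast mutant was monitored after compound treatment and expressed as inhibition relative to vehicle-treated cultures.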
Assay [4] is described as follows: NCI Yeast Anticancer Drug Screen. Data for the cln2 rad14 strain (AID 165).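 Further: 0% = growth equal to vehicle treated cultures.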 The settings on record: S. cerevisiae cln2 rad14 strain, at 50.0 µM, stronger effect = higher value. In outline:
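Relative to vehicle controls, growth inhibition of compound-treated cln2 rad14 yeast was recorded.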

Assay [5] in a line: NCI Yeast Anticancer Drug Screen. Data for the bub3 strain (AID 167). Particulars: S. cerevisiae bub3 mutant strain, at 50.0 µM, stronger effect = higher value. In outline:
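Mutant yeast screening strain plus compound; vehicle-treated cultures serve as the 0% inhibition reference.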

Assay [6] is described as follows: NCI Yeast Anticancer Drug Screen. Data for the mlh1 rad18 strain (AID 175). The settings on record: S. cerevisiae mlh1 rad18 strain growth inhibition; at 50.0 µM; stronger effect = higher value. In a few lines: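 Test agents were incubated with a yeast strain of defined genotype (DNA damage repair defect). Inhibition of growth was derived by comparison with vehicle-exposed cultures.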

Turning to `COc1ccc2ncc(C)c(CO)c2c1`, the growth inhibition was 3.25% in assay [1]; -6.05% in assay [2]; -1.65% in assay [3]; -50.9% in assay [4]; 0.75% in assay [5]; -2.65% in assay [6].
As for `CCO/C=C1\SC(=S)N(CCc2ccc(OC)c(OC)c2)C1=O`, the growth inhibition is -0.85% in assay [1]; -6.85% in assay [2]; -10.9% in assay [3]; -2.2% in assay [4]; -5.6% in assay [5]; -10.5% in assay [6].
Turning to `O=C(C[n+]1ccccc1Br)c1ccc(I)cc1`, the growth inhibition in assay [1] is -32.9%; in assay [2] it was 2%; in assay [3], 10.3%; in assay [4], -6.95%; in assay [5], 17.1%; in assay [6] it was 29.9%.
On to `CCOC(=O)c1cc2c(nc1NCc1ccccc1)C(=O)CCCC2`, for which the growth inhibition in assay [1] was 7.95%; in assay [2] it was 22%; in assay [3], 30.8%; in assay [4], 10.3%; in assay [5], 26.4%; in assay [6], 17.6%.
With `CCCCN=C(OC1C=CCCC1)SC` (stereo not given), the growth inhibition in assay [1] was -12.8%; in assay [2] it was -25.6%; in assay [3], -14.6%; in assay [4], 9.95%; in assay [5], -4.7%; in assay [6], -7.7%.
As for `O=C1c2ccccc2C(=O)N1CCNc1ccccc1[N+](=O)[O-]`, the growth inhibition was -9.25% in assay [1]; -12.2% in assay [2]; 7% in assay [3]; -22.9% in assay [4]; 6.5% in assay [5]; -19.2% in assay [6].
As to `Nc1nc(-c2ccccc2)c(N=Nc2ccc([N+](=O)[O-])cc2Cl)s1`, the growth inhibition in assay [1] is -4.7%; in assay [2], 2.55%; in assay [3] it was 4.4%; in assay [4] it was -13.1%; in assay [5], -11.5%; in assay [6], 3.6%.
For the molecule `O=S(=O)(C(=C(c1ccccc1)c1ccccc1)c1ccccc1)c1ccccc1`, the growth inhibition in assay [1] was 42.1%; in assay [2], 99.5% (active); in assay [3] it was 19.9%; in assay [4], 17.8%; in assay [5], 6.35%; in assay [6], 68%.
In the case of `O=P(O)(O)CN1CCN(CP(=O)(O)O)CCN(CP(=O)(O)O)CCN(CP(=O)(O)O)CC1`, the growth inhibition in assay [1] was -39.9%; in assay [2], -16.8%; in assay [3] it was -8.75%; in assay [4] it was 12.1%; in assay [5], -0.05%; in assay [6], -19.1%.
For the molecule `Cc1ccc2ncccc2c1`, the growth inhibition in assay [1] is -2.75%; in assay [2], -18.1%; in assay [3], 1.8%; in assay [4], -12.4%; in assay [5], 3.9%; in assay [6], -6.45%.
As for `CCN(CC)C1=C(C)S(=O)(=O)C1c1ccc(C)cc1` (stereo not given), the growth inhibition in assay [1] is -9.1%; in assay [2] it was -12.6%; in assay [3], -8.85%; in assay [4] it was 5.6%; in assay [5] it was -13.4%; in assay [6], -2.15%.
Take `O=C(NCC(F)(F)C(F)(F)C(F)(F)C(F)(F)C(F)(F)C(F)(F)C(F)(F)F)Oc1ccccc1`: the growth inhibition is 39.2% in assay [1]; 3.3% in assay [2]; 26.7% in assay [3]; 9.45% in assay [4]; -2.05% in assay [5]; 3.35% in assay [6].
`CCN(CC)CCN1C(=O)c2cccc3c(N)c(OC)cc(c23)C1=O`: the growth inhibition in assay [1] was 47.5%; in assay [2], -27.8%; in assay [3], -20.8%; in assay [4] it was -11.9%; in assay [5], -24.2%; in assay [6], -48.3%.
For `COc1ccc(CCNC(=S)N/C=C\c2nc3ccccc3[nH]c2=O)cc1OC`, the growth inhibition in assay [1] was 11.1%; in assay [2], 2.8%; in assay [3], 6.15%; in assay [4] it was 11.3%; in assay [5], 8%; in assay [6], 19.9%.
Turning to `O=C(OC1COC(n2c(=O)oc3cc([N+](=O)[O-])c([N+](=O)[O-])cc32)C(OC(=O)c2ccccc2)C1OC(=O)c1ccccc1)c1ccccc1` (stereo not given), the growth inhibition in assay [1] is -5.15%; in assay [2], 8.6%; in assay [3] it was 14.4%; in assay [4] it was -9.15%; in assay [5], -8.55%; in assay [6], 3.35%.
Consider `O=C(N/N=C\C(F)(F)F)c1ccncc1`, for which the growth inhibition is 0.85% in assay [1]; -10.8% in assay [2]; 4.65% in assay [3]; -25% in assay [4]; 1.5% in assay [5]; 24.1% in assay [6].
`CCc1cccc(CC)c1NC(=O)c1ccccc1Br`: the growth inhibition was 2.5% in assay [1]; 1.85% in assay [2]; 15.7% in assay [3]; 16.3% in assay [4]; -0.05% in assay [5]; 21.2% in assay [6].
For `CC1OC(OC2C(OC(=O)[C@]34CCC(C)(C)C[C@H]3C3=CC[C@@H]5[C@@]6(C)CC[C@H](OC7OC(C(=O)O)C(O)C(OC8OCC(O)C(O)C8O)C7O)C(C)(C)[C@@H]6CC[C@@]5(C)[C@]3(C)CC4)OCC(O)C2O)C(O)C(OC2OCC(O)C(O)C2O)C1OC1OCC(O)C(OC2OCC(O)C(O)C2O)C1O` (stereo not given in full), the growth inhibition is 17.1% in assay [1]; 21.2% in assay [2]; 19.6% in assay [3]; 31.2% in assay [4]; 38.4% in assay [5]; 29.8% in assay [6].
In the case of `O=C1c2ccccc2C(=O)N1CCOCCOCCN1C(=O)c2ccccc2C1=O`, the growth inhibition in assay [1] was -8.15%; in assay [2] it was -6%; in assay [3], -17%; in assay [4], -20.7%; in assay [5], -2.7%; in assay [6] it was 20.4%.
Turning to `CNc1ncnc2n[nH]nc12`, the growth inhibition in assay [1] was -10.7%; in assay [2], -0.35%; in assay [3], -12.1%; in assay [4] it was -23%; in assay [5] it was -11.6%; in assay [6], 3.45%.
